Screening results as filed in PubChem.
G9a inh – qHTS Assay for Inhibitors of Histone Lysine Methyltransferase G9a | actives 8.8% (n = 350,000) | G9a H3K9 monomethylation, AlphaScreen, 2 h | Potency, µM (highest dose often 102 µM), for inactives: at the top dose activity, negative = inhibition, actives largely listed as inhibitors | Histone-lysine N-methyltransferase EHMT2 (Homo sapiens), Q96KQ7; further: on the % scale 0 is the no-effect control and ±100 the full control effect; nearly all actives have a fitted effect of over 75% in size
Target sequence (Q96KQ7 913-1193 limits assumed): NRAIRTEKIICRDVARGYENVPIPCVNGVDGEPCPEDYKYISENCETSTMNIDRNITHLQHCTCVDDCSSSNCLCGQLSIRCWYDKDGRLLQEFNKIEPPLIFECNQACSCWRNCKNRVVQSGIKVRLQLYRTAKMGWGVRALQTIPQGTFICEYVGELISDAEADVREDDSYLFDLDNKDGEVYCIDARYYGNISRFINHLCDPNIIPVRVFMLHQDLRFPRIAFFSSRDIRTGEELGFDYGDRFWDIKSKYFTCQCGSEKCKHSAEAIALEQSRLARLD
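Readings reflect AlphaScreen signal from monomethyl-H3K9 antibody detection. HMT at 20 nM; substrate b-H3K9 500 nM; cofactor SAM 20 uM; 2 h RT reaction; compounds tested as titrations in qHTS with 15 min preincubation.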
L3MBTL1 block – qHTS Assay for the Inhibitors of L3MBTL1 | Lethal(3)malignant brain tumor-like protein 1 (Homo sapiens), Q9Y468 | AlphaScreen L3MBTL1–H3K9me1 peptide binding | Potency, µM (series often up to 57.1 µM), for inactives: at the top dose activity, negative = inhibition, hits mostly inhibitors | actives 0.66% (n = 230,000) | AID 485360, 2010; further: on the % scale 0 is the no-effect control and ±100 the full control effect; nearly all actives have a fitted effect of over 60% in size
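L3MBTL1 (50 nM) pre-complexed 30 min with biotinylated H3(1-15)K9me1 peptide (75 nM), then compounds added for 30 min at room temperature; AlphaScreen streptavidin donor/nickel chelate acceptor beads (10 ug/mL final) read after 30 min dark incubation.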
BAZ2B block – qHTS Assay for Inhibitors of BAZ2B; actives 4.4% (n = 360,000); AID 504333, 2011; Bromodomain adjacent to zinc finger domain protein 2B (Homo sapiens), Q9UIF8; Potency, µM (top dose mostly 114 µM), for the others: at the highest dose activity change, negative = inhibition, most hits filed as inhibitors; AlphaScreen BAZ2B-H3K14Ac peptide displacement; further: on the % scale 0 is the no-effect control and ±100 the full control effect; nearly all actives have a fitted effect of over 60% in size
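Complex of BAZ2B and biotin-H3K14Ac (50 nM apiece) forms over 30 min at RT, then faces library compounds up to 110 uM for another 30 min; AlphaScreen beads added, 20 min dark incubation, luminescence read.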
JMJD2A Tudor inh – qHTS Assay for Inhibitors of JMJD2A-Tudor Domain; AlphaScreen JMJD2A-Tudor / H3K4me3 peptide binding; AID 504339, 2011; Potency, µM (highest dose often 114 µM), for inactives: at the highest dose activity change, negative = inhibition, actives largely listed as inhibitors; actives 4.4% (n = 390,000); Lysine-specific demethylase 4A (Homo sapiens), O75164; further: on the % scale 0 is the no-effect control and ±100 the full control effect; nearly all actives have a fitted effect of over 50% in size
HP1b chromo inh – HTS for Inhibitors of HP1-beta Chromodomain Interactions with Methylated Histone Tails. AID 540317, 2011. Potency, µM (doses to about 114 µM), for inactives: top-dose activity change, negative = inhibition, usual class: inhibitors. actives 0.56% (n = 390,000). Chromobox protein homolog 1 (Homo sapiens), P83916. AlphaScreen HP1-beta / biotin-H3K9me3 peptide binding; further: nearly all actives have a fitted effect of over 70% in size
Target sequence (P83916 whole entry, looked up): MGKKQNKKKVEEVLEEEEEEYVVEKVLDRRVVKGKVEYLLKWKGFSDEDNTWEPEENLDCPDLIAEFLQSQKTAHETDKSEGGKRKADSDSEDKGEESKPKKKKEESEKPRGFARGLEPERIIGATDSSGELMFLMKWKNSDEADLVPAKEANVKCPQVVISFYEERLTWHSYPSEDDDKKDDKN
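HP1-beta protein (50 nM final) preincubated 30 min at room temperature with biotinylated H3(1-18)K9me3 peptide (50 nM) in PBS pH 7.4, 0.01% Tween-20, then compound added for 30 min. AlphaScreen streptavidin donor/nickel chelate acceptor beads (10 ug/mL final), 30 min dark, luminescence read.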
Starred values were filed as active, the others as inactive; ? = inconclusive; · = no result given; [ ] = remark or other dose. In the library only some 11% were active in any assay of this set; here they are far more common. The call rests on the fitted dose curve; in most records, active means well fitted inhibition curve with a large enough effect; inconclusive means small, poorly fitted or top-dose-only effect; inactive means no such curve, though single readings can be large or run the other way. Potency means the concentration at half of the fitted maximal effect.

SMILES	G9a inh	L3MBTL1 block	BAZ2B block	JMJD2A Tudor inh	HP1b chromo inh
COCCCn1c(C)cc(C(=O)COC(=O)C23CC4CC(CC(O)(C4)C2)C3)c1C	0.8%	-10.1%	11.7%	-17.9%	8.0%
O=C(Nc1ccc(NC(=O)c2cccs2)cc1)c1cccs1	-3.3%[59 µM]	·	25.4%	0.7%	19.4%
O=C1c2ccccc2C(=O)c2c(O)c(O)cc(O)c21	?	?	·	22.4µM*	11.2µM*
O=S(=O)(c1ccc2c(c1)OCCO2)N1CCN(S(=O)(=O)c2cccc(Cl)c2F)CC1	·	·	·	-15.1%	·
COC(=O)c1cc(NC(=O)c2nccnc2C(=O)O)cc(C(=O)OC)c1	44.7µM*	·	-39.0%	56.2µM*	30.6%
O=C(O)c1cccc(N/N=C/C2=C(Cl)c3cc(Cl)ccc3SC2)c1	50.1µM*	·	50.1µM*	56.2µM*	-4.9%
Cc1ccc(CNc2ncnc3onc(-c4ccc(F)cc4)c23)cc1	-4.8%[59 µM]	·	15.9%[57.1 µM]	7.8%	57.7%
O=[N+]([O-])c1ccc(Nc2ccc(F)cc2)nc1	-5.1%[59 µM]	-5.9%	-29.4%	-19.2%	22.0%
Cc1cc(C)nc(NS(=O)(=O)c2ccc(NC(=O)COc3ccc(Cl)cc3C)cc2)n1	10µM*	·	5.4%[57.1 µM]	-10.3%	39.6%
Cc1cc(C)c2nc(SCC(=O)N3CC(=O)Nc4ccccc43)c(C#N)cc2c1	10µM*	-6.7%	-2.8%	-2.4%[57.1 µM]	45.7%
Cc1ccc(-n2nc(CO)c(C(=O)NCCc3ccccc3)n2)cc1C	-0.8%[59 µM]	·	-4.0%	-21.7%	-12.6%
NC(=O)c1cc(S(=O)(=O)N2CCN(c3ccc(F)cc3)CC2)cs1	-4.5%[59 µM]	·	2.9%	2.6%	25.5%
COc1cc(/C=C(\C#N)C(=O)Nc2nnc(C(F)(F)F)s2)ccc1OCc1ccc(C(F)(F)F)cc1C(F)(F)F	8.44µM*	·	·	·	·
CC(=O)NC(CCS(C)(=O)=O)C(=O)Nc1cccc(C(C)=O)c1 (stereo not given)	25.1µM*	0.1%	7.5%	3.8%	23.2%
COc1ccccc1CNS(=O)(=O)N(C)C	10.3%[59 µM]	1.8%	-1.8%	50.1µM*	-9.6%
O=C(c1ccc(S(=O)(=O)N2CCCCCC2)cc1)N1CCN(c2ccccc2)CC1	6.1%	·	-9.9%	79.4µM*	-10.7%
COc1cc(C=C2C(=O)OC(c3ccccc3)OC2=O)cc(Br)c1O (stereo not given)	?	·	-25.0%	-9.7%	10.5%
CCOC(=O)N1CCc2c(sc(NCc3ccc(OCC)cc3)c2C(=O)Nc2ccc(OC)cc2OC)C1	7.94µM*	·	-37.1%	?	-3.9%
CCOCCCNC(=O)C(NC(=O)Cc1c[nH]c2ccccc12)c1ccccc1 (stereo not given)	4.9%	25.0%	-4.6%	-5.5%	27.8%
O=C(CCN1C(=O)c2ccc([N+](=O)[O-])cc2C1=O)Nc1ccc(O)cc1C(=O)O	50.1µM*	·	6.9%	-17.6%	0.9%
Cc1cccnc1Nc1nc(-c2ccccc2)cs1	39.8µM*	·	-21.4%	-15.1%	7.7%
COc1cc(CNCc2ccc(SC)cc2)cc(OC)c1	22.4µM*	-8.1%	?	1.41µM*	?
COc1ccc(/C=N\N2CCN(Cc3ccccc3Cl)CC2)cc1	12.6µM*	-5.4%	?	?	-13.5%
CSc1ccc(/C=N/N2CCN(c3ccccc3)CC2)cc1	-28.1%	1.0%	-13.2%	-5.8%	23.5%
COc1cc(C2C(C(=O)c3cccs3)=C(O)C(=O)N2c2cc(C)on2)ccc1O (stereo not given)	50.1µM*	1.8%	?	?	18.4%
SMILES	G9a inh	L3MBTL1 block	BAZ2B block	JMJD2A Tudor inh	HP1b chromo inh
CCSc1ccc2cc(OC)ccc2[n+]1CC	20µM*	·	10.8%	?	28.7%
CCCCNC(=O)CSc1nc2n[nH]c(C)c2c(=N)n1-c1ccccc1CC	3.8%[59 µM]	·	-1.7%	-1.6%	36.6%
COc1ccc(NC2CCCN(C(=O)c3cccs3)C2)cc1 (stereo not given)	50.1µM*	·	?	-39.3%	2.4%
Cn1c(NN)nc2ccccc2c1=O	50.1µM*	-3.5%	-23.0%	-2.1%	40.5%
Cc1ccccc1CNC(=O)c1ccc2nc(SCc3ccc(F)cc3)n(C)c2c1	?	·	-32.7%	-10.5%	25.7%
O=C(CSCC(=O)N1CCOCC1)Nc1ccccc1	44.7µM*	1.4%	38.8%	2.6%	19.6%
O=C(NC1CCCC1)c1ccc2c(c1)N(Cc1ccccc1F)C(=O)c1ccccc1S2	-0.6%[59 µM]	·	1.9%	-6.1%	52.4%
CCCC1C2C(=O)N(c3ccccc3)C(=O)C2ON1c1ccccc1 (stereo not given)	8.5%	·	-1.0%	-1.5%	31.7%
COc1ccc(OC)c(NC(=O)CSc2cn(CC(=O)N3CCOCC3)c3ccccc23)c1	5.4%[59 µM]	·	-16.8%	-5.5%	27.0%
CCN(CC)S(=O)(=O)c1ccc(C(=O)NCCSc2c(-c3ccc(C)cc3)[nH]c3ccccc23)cc1	-7.9%[59 µM]	·	-5.6%	-30.4%	20.5%
COc1cccc(OCc2cc(C3Nc4ccccc4C(=O)N3c3ccccc3)ccc2OC)c1 (stereo not given)	·	·	·	-3.8%[57.1 µM]	17.6%[57 µM]
COC(=O)c1ccc(NC(=O)CCS(=O)(=O)c2ccc(C)cc2)cc1	14.0%	·	7.2%	-7.4%	25.8%
O=C(/C=C/c1ccco1)N(Cc1cccc(F)c1)C1CCS(=O)(=O)C1 (stereo not given)	39.8µM*	·	-25.8%	-23.6%	22.7%
CN(CCCN(Cc1ccc(Cl)cc1)c1ccc(Br)cn1)C(=S)NCCCc1cnc[nH]1	·	·	·	56.2µM*	?
CCCn1c(SCc2nc3ccccc3s2)n[nH]c1=O	56.2µM*	-12.1%	-12.4%	?	-15.5%
S=c1[nH]ccn1CCc1ccccc1	10µM*	·	27.1%	?	-28.0%
Cc1c(Cl)cccc1NC(=O)CSc1nc2ncccc2o1	4.3%[59 µM]	·	-12.4%	-10.3%	8.3%
CCOC(=O)c1[nH]c(C)c(CCC(=O)NCc2ccccc2Cl)c1C	-21.3%[59 µM]	·	-3.5%	-23.1%	19.5%[57 µM]
CCCOc1ccc(CNC(=O)Cn2ncn3c(cc4sc(CC)cc43)c2=O)cc1	5.6%[59 µM]	·	6.4%	5.5%	34.5%
CCCS(=O)(=O)c1nc(S(=O)(=O)c2ccc(C)cc2)c(NCCCOC(C)C)s1	?	·	8.2%	-13.8%	55.6%
CNC(=O)c1cccc(-n2c(C)nc3cccnc32)c1C	3.5%[59 µM]	·	-0.3%	7.2%	40.4%
Cc1ccc(Cl)cc1NC(=O)CN1C(=O)C(C)(C)c2cc(S(=O)(=O)N3CCCCC3)ccc21	0.3%[59 µM]	·	-12.9%	-16.8%	6.1%[57 µM]
Cc1ccc(NC(=O)Cn2c(C)cc(C)c(C#N)c2=O)cc1	1.4%[12.7 µM]	·	-1.5%	9.6%	28.4%
NC(=O)c1cc[n+](CC2=C(C(=O)O)N3C(=O)[C@@H](NC(=O)[C@H](c4ccccc4)S(=O)(=O)[O-])[C@@H]3SC2)cc1	5.62µM*	·	·	·	·
C=CCn1c(SCC(=O)c2ccccc2)nnc1-c1cc2ccccc2o1	50.1µM*	-5.1%	-4.4%	-17.4%	26.7%
